High-throughput results: PubChem, The Scripps Research Institute Molecular Screening Center
Compounds with a hit are over-represented: about 4.8% of the library has one in this group of screens.
DAX1 inh-1: DAX1 (NR0B1) inhibitors, primary screen, cell-based, HEK293, Gal4-DAX1, luciferase luminescence | Nuclear receptor subfamily 0 group B member 1 (Homo sapiens), P51843 | HEK293 Gal4-DAX1 luciferase reporter | inhibition, % at 6.75 µM | 340,000 tested, 0.99% active | AID 504766, 2011;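 active = inhibition above the mean over all tested compounds plus 3 SD, cut at about 4.2% in these data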;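 note: 0% = DAX1-transfected cells with DMSO and 100% = empty-vector control cells with DMSO; inhibition shows as a rise in luminescence from relieved DAX1 repression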
Target sequence (P51843 207-470 limits assumed): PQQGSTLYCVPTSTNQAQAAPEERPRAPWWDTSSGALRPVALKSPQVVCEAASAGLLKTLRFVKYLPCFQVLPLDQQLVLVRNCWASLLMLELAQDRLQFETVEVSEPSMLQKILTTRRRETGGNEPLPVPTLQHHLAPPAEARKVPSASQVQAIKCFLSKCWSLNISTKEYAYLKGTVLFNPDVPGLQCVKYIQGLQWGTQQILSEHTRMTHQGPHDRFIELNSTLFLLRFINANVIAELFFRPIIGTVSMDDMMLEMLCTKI
hcDAF-12 act: H. contortus DAF-12 nuclear receptor activators, primary screen, cell-based, luminescence, HEK293, lit1-tk-luc reporter. HEK293 hcDAF-12 lit1-tk-luc reporter; 0% DMSO, 100% Δ7-dafachronic acid. activation, % at 6.8 µM. 370,000 tested, 1.4% active;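 active = activation above the mean of all tested compounds plus 3 SD, cut at about 5.5% in these data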;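 note: 100% = response to 3 µM Δ7-dafachronic acid high control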
hgDAF12 agonist: H. glycines DAF-12 receptor agonists, primary screen, cell-based, luminescence, HEK293, GAL4 fusion, UAS-luciferase; Nuclear hormone receptor DAF-12 (Heterodera glycines), GAL4 fusion; HEK293 GAL4-hgDAF12 UAS-luciferase reporter, agonist luminescence; normalized to butyrate control; activation, % at 6.8 µM; 370,000 tested, 1.8% active; AID 687014, 2013;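 active = activation above a cutoff set at the mean of all screened compounds plus 3 SD, cut at about 10% in these data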;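 note: 0% = DMSO wells and 100% = sodium butyrate wells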
SMARCA2 activ: SMARCA2 (BRM) function activators, primary screen, cell-based, luminescence, high throughput. MG213 cells, MMTV-luciferase reporter, dexamethasone, overnight. activation, % at 9.1 µM. 370,000 tested, 1% active; in the data active = activation above about 7.8%;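 note: 0% = vehicle wells and 100% = reference activator wells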
DAX1 inh-2: DAX1 (NR0B1) inhibitors on StAR promoter, primary screen, cell-based, luminescence, SF-1 (NR5A1), full-length DAX-1; HEK293T StAR-luciferase reporter, SF-1/DAX-1 repression relief; inhibition, % at 6.8 µM; 370,000 tested, 1.1% active; AID 652010, 2013;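 active = inhibition above the mean over all tested compounds plus 3 SD, cut at about 3.6% in these data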;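 note: 0% = DAX-1 cells with DMSO and 100% = cells lacking DAX-1 with DMSO; higher inhibition means more luminescence from relief of DAX-1 repression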
ssDAF12 agonist: S. stercoralis DAF-12 nuclear receptor activators, primary screen, cell-based, luminescence, HEK293, GRIP1 co-expression, lit1-tk-luc; HEK293 ssDAF-12/GRIP1 lit1-tk-luc reporter; % of 3 µM dafachronic acid response; activation, % at 6.8 µM; 370,000 tested, 1% active; AID 652126, 2013;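 active = activation above the mean over all tested compounds plus 3 SD, cut at about 0.9% in these data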;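 note: 0% = DMSO-only wells and 100% = 3 µM delta7-dafachronic acid wells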
Active calls of the source: *; x = no result given.

SMILES	DAX1 inh-1	hcDAF-12 act	hgDAF12 agonist	SMARCA2 activ	DAX1 inh-2	ssDAF12 agonist
COc1ccc(Cn2cc(COC(=O)NCCc3c[nH]c4ccccc34)nn2)cc1	x	-1	1	-2	-1	-1
CCOc1ccccc1CN1CCN(Cc2ccc3cc(F)ccc3n2)CC1CCO (stereo unspecified)	5.4*	5	2	-2	0	0
Cc1ccc(CN2CCCCC(NC(=O)Nc3ccccc3)C2=O)cc1 (stereo unspecified)	x	1	8	-2	-2	-1
CC(C)n1nnnc1C1(C)CCCCC(=O)N1Cc1cccc(C(F)(F)F)c1 (stereo unspecified)	x	-2	8	6	1	0
c1ccc(-c2cnc(-c3ccccc3)nc2)cc1	2	5	11*	5	2	1
COCC(=O)N1C[C@H]2CON(C)[C@H]2C[C@H]1c1cccc(-c2cc(Cl)cc(Cl)c2)c1	x	-2	-2	-1	-1	-2
CNc1nc(N)c([N+](=O)[O-])c(Nc2cccc(Br)c2)n1	x	1	-1	x	x	-1
CCN1CCCCC(NC(=O)c2ccc(C)cc2)C1=O (stereo unspecified)	x	0	0	-5	0	-1
N#CCc1ccc(OC[C@@H](O)CN2CCC(C(O)(c3ccccc3)c3ccccc3)CC2)cc1	x	-1	-1	-2	0	-1
CC(=O)Nc1cccc(C(=O)OCC(=O)NC(C)c2ccc(F)cc2)c1 (stereo unspecified)	-1	-2	-2	0	0	-2
CSc1nnc(SCC2=NNC(=O)SC2)s1	0	-1	1	-2	0	0.9*
COc1ccc(-c2coc3cc(O[C@@H]4O[C@H](CO)[C@@H](O)[C@H](O)[C@H]4O)ccc3c2=O)cc1	2	6	8	6	3	0
O=C(OCC#CCSc1nnc(-c2cccc3ccccc23)o1)c1ccc(F)nc1	x	-3	1	x	x	-1
CCN1CCN(c2ccc(S(=O)(=O)N3CCOCC3)cc2NC(=O)c2ccc(C)cc2C)CC1	1	0	0	1	3.9*	-1
O=[N+]([O-])c1ccc(C(O)CSC(=S)N2CCCCC2)cc1 (stereo unspecified)	5.4*	1	7	4	0	0
CCOC(=O)[C@@]12CCC3=C1N(CCC3)C(=O)[C@H](CC(=O)N1CCN(C(=O)C3CC3)CC1)C2	x	-1	-2	0	-1	0
Cn1cc(Br)c(C(=O)NNC(=O)Nc2ccccc2C(F)(F)F)n1	4.2*	0	10	4	1	-1
Nc1[nH]c(C(=O)c2ccc(Br)cc2)c(-c2c(F)cccc2F)c1C(=O)NCCc1c[nH]c2ccccc12	x	1	4	-3	-1	0
CCOC(=O)[C@@]12CCC3=C1N(CCC3)C(=O)[C@H](CC(=O)NCCCOC)C2	x	0	-3	-1	-1	-1
Cc1cccc(Cn2cc(COC(=O)N(C)Cc3ccccc3)nn2)c1	x	1	-3	-4	0	-1
C#CCOCCOCCOCCNc1nc(N2CCN(C(=O)[C@H]([C@@H](C)CC)n3cc(CCCCN)nn3)CC2)nc(N2CCN(C(=O)[C@H](Cc3ccc(O)cc3)n3cc(CCO)nn3)CC2)n1	x	-2	-2	x	x	-2
Cn1nc(-c2ccccc2)cc1NS(=O)(=O)c1ccc(C#N)cc1	4.3*	0	0	-4	0	-1
CCCCn1c(N)c(N(CCOC)C(=O)c2cc(-c3ccccc3)nc3ccccc23)c(=O)[nH]c1=O	7.0*	1	2	-2	2	0
COc1ccccc1N1CCN(C(=O)c2cc3ccccc3[nH]2)CC1	-2	0	-1	-2	2	-1
COc1ccc2nc(SCC(=O)N3CCNC3=O)[nH]c2c1	2	2	11*	2	3	-1
SMILES	DAX1 inh-1	hcDAF-12 act	hgDAF12 agonist	SMARCA2 activ	DAX1 inh-2	ssDAF12 agonist
Cc1ccc(Nc2nc(N)nc(CSc3nccn3C)n2)cc1	1	5	11*	5	3	0.9*
N/C(=N\OC(=O)COc1cc(Cl)c(Cl)cc1Cl)c1ccncc1	x	1	2	2	0	-1
C/C(=N\NC(=O)COc1ccc(C)cc1C(C)C)c1ccc(-n2ccnc2)cc1	0	-3	11*	-1	0	-2
Cc1oc(-c2ccc(Cl)cc2)nc1CS(=O)CC(=O)NCc1ccco1 (stereo unspecified)	0	-2	11*	-3	0	-1
O=S1(=O)CCC(NCC2CCCO2)C1 (stereo unspecified)	7.4*	-1	-1	0	-1	-2
COc1ccc2c(CC(=O)N3CCc4ccccc43)coc2c1	1	5.8*	10	4	3	1
COC(=O)[C@]12CCCCC=C1N(Cc1ccc3c(c1)OCO3)C(=O)[C@H](CC(=O)NCC1CCCCC1)C2	x	0	3	0	4.1*	-1
O=C(c1cc2cc(Cl)ccc2[nH]1)N1CCN(C(=O)c2ccco2)CC1	0	5.9*	1	-2	1	0
CC(=O)N1CCN(c2nnc(-c3ccc(C)cc3)c3ccccc23)CC1	0	1	-2	-2	-1	1.1*
CCOC(=O)C1CCCCN1C(=O)[C@@H]1CC=C[C@@H]2CCN(c3ccccc3)C(=O)[C@@H]21 (stereo partly specified)	x	0	1	x	x	-2
Cc1ccc(NC(=O)C2COc3ccccc3O2)c(C)c1 (stereo unspecified)	3	3	7	4	0	-1
CCOC(=O)C1=CCN(S(=O)(=O)c2ccc(Br)cc2)C1c1cccc(Br)c1 (stereo unspecified)	x	-1	-1	-5	-1	-1
COc1ccc(NC(=O)c2ccccc2NC(=O)CSc2ccc(C)cc2)cc1	1	5.9*	3	1	1	-1
Clc1ccc(-n2c(Cc3cccs3)nnc2SC/C=C/c2ccccc2)cc1	x	1	-1	-7	0	-1
CCOc1ccc(-n2c(SCC(=O)Nc3ccc(OCc4ccccc4)cc3)nnc2-c2ccc(Cl)cc2)cc1	x	1	0	-5	0	-1
COc1cccc(-c2cc3onc(-c4ccccc4)c3c(=O)n2C)c1	2	5	12*	5	3	0
COc1ccc(CSc2nnc(SCC(=O)Nc3ccccc3-c3ccccc3)s2)cc1	x	-4	-2	-8	-2	-2
COc1ccc(-c2nnc(SCC(=O)N3CCCC3)o2)c(OC)c1	1	2	12*	0	1	-1
